# Compounds with a hit are over-represented: about 11% of the library has one in this group of screens.
# PLK1 PBD block: qHTS for Inhibitors of PLK1-PDB (polo-like kinase 1 - polo-box domain): Primary Screen. Serine/threonine-protein kinase PLK1 (Homo sapiens), P53350. Plk1 PBD binding of FITC phosphopeptide, fluorescence polarization. Potency, µM, hits mostly inhibitors. hit rate 2.8% among 360,000. AID 720504, 2013; further: series mostly up to about 57 µM; nearly all actives have a fitted effect of over 65% in size
# G9a inh: qHTS Assay for Inhibitors of Histone Lysine Methyltransferase G9a | G9a H3K9 monomethylation, AlphaScreen, 2 h | AID 504332, 2011 | Potency, µM (top dose mostly 102 µM), most hits filed as inhibitors | hit rate 8.8% among 350,000 | Histone-lysine N-methyltransferase EHMT2 (Homo sapiens), Q96KQ7; further: nearly all actives have a fitted effect of over 75% in size
#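 AlphaScreen detection with an anti-monomethyl H3K9 antibody quantified product after a 2 h room-temperature reaction containing 500 nM biotinylated H3K9 peptide, 20 µM SAM and 20 nM enzyme, which had been preincubated 15 min with compound.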
# JMJD2A Tudor inh: qHTS Assay for Inhibitors of JMJD2A-Tudor Domain; hit rate 4.4% among 390,000; Lysine-specific demethylase 4A (Homo sapiens), O75164; AlphaScreen JMJD2A-Tudor / H3K4me3 peptide binding; Potency, µM (series often up to 114 µM), hits mostly inhibitors; further: nearly all actives have a fitted effect of over 50% in size
# HP1b binding inh: HTS for Inhibitors of HP1-beta Chromodomain Interactions with Methylated Histone Tails; Chromobox protein homolog 1 (Homo sapiens), P83916; AlphaScreen HP1-beta / biotin-H3K9me3 peptide binding; Potency, µM (top dose mostly 114 µM), usual class: inhibitors; hit rate 0.56% among 390,000; further: nearly all actives have a fitted effect of over 70% in size
# Target sequence (P83916 whole entry, looked up): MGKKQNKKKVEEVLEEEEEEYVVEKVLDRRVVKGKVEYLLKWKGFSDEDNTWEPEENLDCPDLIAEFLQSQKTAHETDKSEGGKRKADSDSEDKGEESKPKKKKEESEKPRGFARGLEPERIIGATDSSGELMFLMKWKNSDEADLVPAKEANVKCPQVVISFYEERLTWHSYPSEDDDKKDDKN
#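 Compound inhibition of the preformed complex between 50 nM HP1-beta and 50 nM biotinylated H3K9me3 peptide was read by AlphaScreen. Buffer was PBS pH 7.4 with 0.01% Tween-20. Incubations ran 30 min at room temperature, with 10 ug/mL donor/acceptor beads.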
# VDR inh: Inhibitors of the vitamin D receptor (VDR): qHTS | VDR-SRC2-3 peptide fluorescence polarization, 2 h | Potency, µM, most hits filed as inhibitors | hit rate 0.93% among 400,000
# Target sequence (P11473 whole entry, looked up): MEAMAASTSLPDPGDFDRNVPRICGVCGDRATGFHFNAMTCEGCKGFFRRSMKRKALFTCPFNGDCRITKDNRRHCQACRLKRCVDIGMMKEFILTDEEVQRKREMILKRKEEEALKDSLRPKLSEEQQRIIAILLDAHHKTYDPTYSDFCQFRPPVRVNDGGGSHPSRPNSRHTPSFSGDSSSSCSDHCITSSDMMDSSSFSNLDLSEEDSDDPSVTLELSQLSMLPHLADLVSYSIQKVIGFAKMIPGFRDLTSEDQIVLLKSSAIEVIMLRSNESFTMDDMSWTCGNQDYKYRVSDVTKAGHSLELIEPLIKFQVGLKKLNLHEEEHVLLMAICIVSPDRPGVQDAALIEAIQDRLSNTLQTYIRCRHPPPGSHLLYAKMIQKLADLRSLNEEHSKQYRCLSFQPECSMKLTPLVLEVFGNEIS
#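 VDR–SRC2-3 interaction, FP format. Cmpds 23 nl via pintool, brief spin, 2 h ambient incubation.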
# BAZ2B inh: qHTS Assay for Inhibitors of BAZ2B; Bromodomain adjacent to zinc finger domain protein 2B (Homo sapiens), Q9UIF8; AlphaScreen BAZ2B-H3K14Ac peptide displacement; Potency, µM (doses to about 114 µM), hits mostly inhibitors; hit rate 4.4% among 360,000; further: nearly all actives have a fitted effect of over 60% in size
#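 Inhibition is scored as reduced AlphaScreen emission. The BAZ2B/b-H3(5-23)K14Ac complex (50 nM each) in PBS pH 7.4, 0.01% Tween-20 meets compound (up to 110 uM) for 30 min at RT before bead addition.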
# USP1-UAF1 confirm: Inhibitors of USP1/UAF1: Hit Validation in Primary Assay. hit rate 50% among 50. Ub-Rhodamine cleavage, fluorescence kinetic read. shares compounds with VDR inh. Potency, µM (series often up to 114 µM), most hits filed as inhibitors
# VDR confirm: qHTS for Inhibitors of the vitamin D receptor (VDR): Hit Validation in Primary Screen | shares compounds with VDR inh | VDR-coactivator inhibition assay, qHTS confirmation | Potency, µM, actives largely listed as inhibitors | hit rate 89% among 840
# VDR FP fluor: qHTS for Inhibitors of the vitamin D receptor (VDR): Hit Validation using a Fluorescein Assay. shares compounds with VDR inh. VDR-coactivator binding, fluorescein fluorescence polarization. Potency, µM (series often up to 57.1 µM), usual class: inhibitors. hit rate 48% among 840
# VDR bla: qHTS for Inhibitors of the vitamin D receptor (VDR): Hit Validation using a Beta-Lactamase Assay | shares compounds with VDR inh | VDR beta-lactamase reporter cells, FRET ratio; cells co-treated with VDR agonist LG190178 | Potency, µM (doses to about 46.1 µM), actives largely listed as inhibitors | hit rate 23% among 840
# VDR viability: qHTS for Inhibitors of the vitamin D receptor (VDR): Hit Validation using a Cytotoxicity Assay | shares compounds with VDR inh | cytotoxicity counter-screen, cell viability, qHTS | Potency, µM (highest dose often 48.3 µM), usual class: cytotoxic | hit rate 18% among 840 | AID 602204, 2012; further: nearly all actives have a fitted effect of over 75% in size
# Hits are given with their value; i = inactive; ? = inconclusive; nt = not tested or not shown; ! = not confirmed by another sample; [ ] = dose if it differs, or a comment. The call rests on the fitted dose curve; in most records, active means well fitted curve in the direction sought with a large enough effect; inconclusive means small, poorly fitted or top-dose-only effect, or another doubt; inactive means no such curve, though single readings can be large; an effect the other way counts as inactive or inconclusive.
SMILES,PLK1 PBD block,G9a inh,JMJD2A Tudor inh,HP1b binding inh,VDR inh,BAZ2B inh,VDR confirm,VDR FP fluor,VDR bla,VDR viability,others
Cc1ccccc1CS(=O)(=O)c1nnc([C@H](Cc2ccccc2)NC(=O)OC(C)(C)C)o1,7.5µM,40µM,i,i,20µM,i,6,3.5µM,?,?,
CCOC(=O)c1c(NC(=O)c2cc(-c3ccc(Br)cc3)on2)sc(C(C)=O)c1C,nt,i,i,i,i,i,nt,nt,nt,nt,
COc1cccc(C(=O)Oc2ccccc2/C=C\C(=O)c2cc3ccccc3o2)c1,i,11µM,i,i,?,?,2.8,3.2µM,?,i,
O=C(/C=C/c1cccnc1)/C=C/c1cccnc1,i,28µM,i,i,13µM,i,2.7,i,5.8µM,15µM,
O=C(COc1ccccc1F)NC1CC(=O)N(c2ccc3c(c2)OCCO3)C1 (stereo not drawn),nt,i,i,i,i,i,nt,nt,nt,nt,
CCOC(=O)COc1ccc(Br)cc1/C=C/c1[nH]c(=O)[nH]c(=O)c1[N+](=O)[O-],i,?,i,i,14µM,i,3.8,?,i,?,
OCCN1CCN(CC/C=C2/c3ccccc3Sc3ccc(C(F)(F)F)cc32)CC1,i,11.2µM!,?,i,?,?,nt,nt,nt,nt,USP1-UAF1 confirm=?
N#Cc1ccc(/C=C/C(=O)c2cccnc2)cc1,?,25µM,i,i,11µM,nt,8.4,?,?,?,
Cc1ccc(CC(=O)NNC(=O)c2ccncc2)cc1C,12µM,4.5µM,i,?,79µM,i,27,28µM,i,i,
CCSc1nnc(NC(=O)c2nc(S(=O)(=O)Cc3ccc(F)cc3)ncc2Cl)s1,?,nt,2.8µM,i,?,?,2.8,3.5µM,16µM,19µM,
O=c1cc(-c2ccccc2)oc2c(O)c(O)ccc12,nt,i[2.33 µM],nt,nt,13µM,nt,20,25µM,23µM,?,
CSc1nnc(NC(=O)c2nc(S(=O)(=O)Cc3ccccc3F)ncc2Cl)s1,?,28µM,22µM,i,20µM,i,6,7.9µM,7.3µM,11µM,
COc1ccccc1NS(=O)(=O)c1cc(NC(=O)c2cccs2)ccc1N1CCCC1,5.32µM,1.58µM,?,?,22.4µM,i,5.97,?,i,i,
COc1ccc(-n2c(=O)c3ccccc3n(Cc3cccc(C)c3)c2=O)cc1,nt,i,i,i,i,i,nt,nt,nt,nt,
COc1ccc(CN2[C@@H](CC(C)=O)c3ccc(/C=C/C(C)=O)cc3S2(=O)=O)cc1,i,nt,i,i,79µM,nt,5,?,?,?,
Cc1ccc(/C(O)=C2/C(=O)C(=O)OC2c2ccc(Cl)cc2)cc1 (stereo not drawn),?,?,79µM,i,?,i,11,10µM,i,i,
CCOc1ccc(/C=C/C(=O)c2c(O)cc(C)oc2=O)cc1,i,?,i,i,?,i,16,25µM,?,12µM,
N#Cc1nc(Nc2ccc(-c3ccccc3)cc2)nc(NC2CCCC2)n1,nt,nt,i,nt,nt,nt,nt,nt,nt,nt,
Nc1ccc(NC(=O)c2cccc(C(=O)Nc3ccc(N)cc3Cl)c2)c(Cl)c1,i,i[2.33 µM],i,i,i,i,nt,nt,nt,nt,
CCCS(=O)(=O)NC(=O)C1(C)CCCN(C(=O)c2ccc3ccccc3c2)C1 (stereo not drawn),i,nt,nt,nt,nt,nt,nt,nt,nt,nt,
CC(C)C(C)(C#N)NC(=O)CSc1nnc(-c2ccccc2)o1 (stereo not drawn),i,i,i,i,i,i,nt,nt,nt,nt,
CN(C)S(=O)(=O)c1ccc(C(=O)/C=C/c2cccnc2)cc1,i,?,i,i,20µM,i,?,?,i,?,
CCOCC(=O)N1CCc2ccccc21,i,i[12.7 µM],i,i,i,i,nt,nt,nt,nt,
Cc1ccc(CSC2=NS(=O)(=O)c3ccccc32)cc1,nt,nt,i,i,31.6µM,nt,14.1,8.91µM,i,i,
CC1=NNC(=O)/C1=C\c1cn(-c2ccccc2)nc1-c1cccs1,2.7µM,10µM,?,i,10µM,?,3.8,?,16µM,9.2µM,
SMILES,PLK1 PBD block,G9a inh,JMJD2A Tudor inh,HP1b binding inh,VDR inh,BAZ2B inh,VDR confirm,VDR FP fluor,VDR bla,VDR viability,others
Cc1ccc(SC2=NS(=O)(=O)c3ccccc32)c(C)c1,nt,nt,i,i,35.5µM,nt,7.08,8.91µM,?,21.2µM,
O=C1NC(=O)/C(=C/c2ccc(-c3ccc(F)cc3O)o2)S1,nt,21.2µM,nt,nt,12.6µM,nt,nt,nt,nt,nt,USP1-UAF1 confirm=52.7µM
O=C(O)c1ccc(COc2ccccc2Cl)cc1,i,i,i,i,i,i,nt,nt,nt,nt,
O=C(NC(Cc1ccccc1)C(=O)O)/C(=C/c1ccc([N+](=O)[O-])cc1)NC(=O)c1ccc(Br)o1 (stereo not drawn),i,i,i,i,i,i,nt,nt,nt,nt,
O=C(c1ccccc1)C(CCC(CN1CCOCC1)C(=O)c1ccccc1)CN1CCOCC1 (stereo not drawn),i,?,i,i,?,i,?,?,20.6µM,i,
COc1ccc(/C(O)=C2/C(=O)C(=O)N(CCCN3CCOCC3)C2c2ccc(OC)cc2)cc1 (stereo not drawn),i,nt,i,i,i,i,nt,nt,nt,nt,
Cc1cc(C)cc(NC(=O)CC(C)n2nc(C)cc2C)c1 (stereo not drawn),nt,i,i,i,i,i,nt,nt,nt,nt,
O=c1[nH]c(=O)n([C@@H]2O[C@H](CO)[C@@H](O)[C@H]2O)cc1F,nt,nt,nt,nt,i,nt,nt,nt,nt,nt,
C=CCn1c(-c2cc(-c3ccccc3)sc2N)n[nH]c1=S,i,nt,i,i,i,i,nt,nt,nt,nt,
O=C(NCCc1ccc(Cl)cc1)c1cccn1-c1nnc(N2CCCCC2)s1,nt,i,i,i,i,i,nt,nt,nt,nt,
CCCC(=O)Nc1c2c(nc3ccccc13)N(c1ccccc1)CC2,i,i,i,i,i,i,nt,nt,nt,nt,
Cc1ccccc1C(=O)NC(=S)Nc1sc2c(c1C#N)CCCC2,?,?,?,i,i,i,nt,nt,nt,nt,

# Screening results from PubChem BioAssay.
